# Compound activity: PubChem BioAssay, National Center for Advancing Translational Sciences (NCATS)
# This is a sample that favours compounds with a hit; in the whole collection about 21% have one here.
# DRD3 antagonist – blocks the human D3 dopamine receptor. D3R cells, DiscoveRx beta-arrestin luminescence, antagonist mode; active compounds read low. max response, negative = inhibition, %. AID 652054. actives 2.5% (n = 360,000). P35462; in the data active = max response below about -50%; inconclusive = no clear call, values can overlap the other calls; also: % is scaled to controls: 0 for no effect and ±100 for the full control effect
# Target sequence (P35462 whole entry, looked up): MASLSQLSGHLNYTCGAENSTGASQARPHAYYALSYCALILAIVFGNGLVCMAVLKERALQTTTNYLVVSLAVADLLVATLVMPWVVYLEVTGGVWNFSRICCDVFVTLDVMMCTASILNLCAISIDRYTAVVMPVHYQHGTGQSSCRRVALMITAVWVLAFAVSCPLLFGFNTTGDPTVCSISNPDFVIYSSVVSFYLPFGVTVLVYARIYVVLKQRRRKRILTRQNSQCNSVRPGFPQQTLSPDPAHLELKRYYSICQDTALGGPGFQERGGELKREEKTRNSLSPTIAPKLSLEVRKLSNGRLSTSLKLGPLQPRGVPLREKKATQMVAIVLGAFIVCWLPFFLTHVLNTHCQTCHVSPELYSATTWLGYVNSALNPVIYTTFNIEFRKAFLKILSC
#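 Cells plated overnight at 1500 cells/well, then exposed to library compounds with dopamine controls for 90 minutes at 37 degrees C. DiscoveRx reagent added for 30–60 minutes at room temperature; luminescence read, quantitative HTS format.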
# TDP1 cell CPT – growth inhibition of DT40 Tdp1-/-;hTDP1 cells with camptothecin (screen for TDP1 inhibitors); chicken DT40 Tdp1-/-;hTDP1 cells + 20 nM CPT, ATP luminescence, 48 h; Potency, µM (doses to about 46.2 µM), inactives show at the top dose activity change, negative = growth inhibition, actives largely listed as inhibitors; actives 12% (n = 420,000); AID 686979; also: potency is read from the fitted curve at half-maximal effect; % is scaled to controls: 0 for no effect and ±100 for the full control effect; nearly all actives have a fitted effect of over 55% in size
#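 Chicken DT40 Tdp1-/- cells complemented with human TDP1, 400 cells/well, exposed to compounds plus 20 nM camptothecin for at least 48 h at 37 C; viability read as ATP content by CellTiter-Glo luminescence.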
# ClpP mod – qHTS Assay for Activators of ClpP | ATP-dependent Clp protease proteolytic subunit (Bacillus subtilis (strain 168)), P80244 | purified B. subtilis ClpP, FRET peptide cleavage, 20 min | Potency, µM (top dose mostly 57.5 µM), without a hit: top-dose activity change, negative = active | actives 1.9% (n = 340,000) | AID 651965, 2013; active = well fitted falling curve with a large enough effect; inconclusive = small, poorly fitted or top-dose-only effect; inactive = no such curve, though single readings can be large or run the other way; also: potency is read from the fitted curve at half-maximal effect; the source files actives as falling curves though it sought activators and does not explain the sign; nearly all actives have a fitted effect of over 65% in size
# Target sequence (P80244 whole entry, looked up): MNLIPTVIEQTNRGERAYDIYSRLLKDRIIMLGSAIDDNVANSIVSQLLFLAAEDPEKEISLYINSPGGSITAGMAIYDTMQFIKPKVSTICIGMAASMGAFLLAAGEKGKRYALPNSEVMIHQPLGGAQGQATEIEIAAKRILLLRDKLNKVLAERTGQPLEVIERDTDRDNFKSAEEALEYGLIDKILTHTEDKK
#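 ClpP 10 microg/mL final, pH 8 Tris/KCl buffer with BSA, glycerol, Tween-20; compound pinned in; FRET-FV substrate; RT 20 min; Ex320/Em430; ΔFRET vs ADEP 5.8 microM, DMSO, no enzyme.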
# IL-1B inflam inh – inhibitors of inflammasome signaling (IL-1 beta secretion). THP-1 LPS/ATP IL-1B secretion, AlphaLISA, 16 h; active compounds read low. activity change, % at 57.5 µM. actives 4.7% (n = 360,000); in the data active = activity change below about -50%; inconclusive = mostly about -30% to -49%; also: % is scaled to controls: 0 for no effect and ±100 for the full control effect
#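 Secreted IL-1B measured by AlphaLISA bead assay after 16 h compound exposure of THP-1 cells; compounds (final up to 57.5 uM) added 1 h before LPS (250 ng/mL) and ATP (1.25 mM) stimulation; lower signal means less secretion.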
# DRD3 agonist – agonists of human D3 dopamine receptor. P35462. D3R DiscoveRx beta-arrestin cells, luminescence, 90 min. max activation, %. actives 0.58% (n = 410,000); in the data active = max activation above about 30%; also: 0% is about no effect
#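 Cells at 1500/well, incubated overnight, then treated with pinned compounds (dopamine as control) for 90 min at 37 degrees C. DiscoveRx reagent added for 30 - 60 minutes at room temperature; luminescence read.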
# TDP1 cell noCPT – qHTS for Inhibitors of human tyrosyl-DNA phosphodiesterase 1 (TDP1): qHTS in cells in absence of CPT. actives 15% (n = 420,000). AID 686978, 2013. Potency, µM (highest dose often 46.2 µM), inactives show at the highest dose activity change, negative = growth inhibition, actives largely listed as inhibitors. DT40 Tdp1-/- hTDP1 cells, no CPT, ATP luminescence, 48 h; also: potency is read from the fitted curve at half-maximal effect; % is scaled to controls: 0 for no effect and ±100 for the full control effect; nearly all actives have a fitted effect of over 55% in size
#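 Compound effects on proliferation are scored in DT40 Tdp1-/-;hTDP1 cells in the absence of CPT. ATP levels (CellTiter-Glo luminescence) are recorded after a ≥48 hr, 37 °C incubation.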
# Active calls of the source: *; ? = inconclusive; . = not tested or not shown; ! = a repeat was not active; [ ] = another dose, or the depositor's remark. Unless noted, calls follow the shape of the dose curve; as a rule, active = well fitted inhibition curve with a large enough effect; inconclusive = small, poorly fitted or top-dose-only effect; inactive = flat fitted curve, though single readings scatter.
SMILES,DRD3 antagonist,TDP1 cell CPT,ClpP mod,IL-1B inflam inh,DRD3 agonist,TDP1 cell noCPT
COc1ccccc1C(=O)C1CCCN(C(=O)c2ccccc2Cl)C1 (stereo not drawn),24,?,-1%,0,0,?
Cc1ccc(-n2ncc(C(=O)NCCN3CCCC3)c2C2CCN(C(=O)OC(C)(C)C)CC2)cc1C,.,16µM*,1%,.,-2,?
CCN(CC)c1ccc(NC(=O)Cn2nnc(-c3cccc(OC)c3OC)n2)c(C)c1,16,?,2%,20,31*,?
Cc1cc(Cl)ccc1NC(=O)C1CCN(S(C)(=O)=O)CC1,-6,1%,.,11,4,-5%
Cc1cc(NC(=O)CSc2nc(-c3ccc(Cl)cc3)cs2)no1,4,-11%,1%,-18,0,-14%
C=CCC[C@H](Cc1ccc(F)cc1)C(=O)OC[C@@H](Cc1c[nH]c2ccccc12)NC(=O)[C@H](CC=C)CC(=O)NCCO,5,21µM*,0%,0,-15,16µM*
O=C(CN1CCN(CC(=O)c2ccccc2)CC1)c1ccccc1,?,?,.,45,-19,-30%
CCCC(=O)OC/C(O)=C(\C#N)c1nc2ccccc2[nH]1,-10,-14%,.,-105*,2,?
CCOC(=O)Cc1cc(C(=O)Nc2ccc(Br)cc2)sc1-c1ccc(C)cc1,.,?,22µM*,.,-11,21µM*
CNC(=S)NNC(=O)c1cc(C(C)(C)C)nn1Cc1ccc(F)cc1,-14,?,.,0,-11,16µM*
Cc1cccnc1NC(=O)c1ccc(NS(=O)(=O)/C=C/c2ccccc2)cc1,-20,-22%,2%,11,2,-28%
O=C(c1cc2c(c(-c3cccc(-c4ccc(F)cc4)c3)n1)[C@H](CCO)N(C(=O)c1ccc3c(c1)OCO3)C2)N1CCOCC1,-7,?,0%,?,-12,?
Cc1onc(-c2ccccc2)c1C(=O)Nc1nc(-c2ccc(F)c(F)c2)cs1,-13,?,107%,11,-8,26µM*
CCC(=O)N1CCC1(C)C(=O)Nc1cccc2cccnc12 (stereo not drawn),-12,1%,-19%,2,0,-16%
COc1ccccc1CNc1nccn(-c2ccccc2)c1=O,.,?,-12%,.,-16,?
Cc1ccc(CNc2nc3c(S(=O)(=O)c4ccccc4)nnn3c3ccsc23)cc1,.,-28%,-2%,.,-16,-14%
COc1cc(-c2noc(C)c2C#Cc2ccsc2)cc(OC)c1OC,0,0.71µM*!,-12%,72,-34,0.92µM*
O=C(CSc1c2c(nc3cc(Cl)ccc13)CCCC2)NCCCN1CCOCC1,-12,?,0%,-101*,-1,?
CCOc1ccccc1NS(=O)(=O)c1c(-c2ccc(C)cc2)csc1C(=O)OC,.,?,2%,.,-7,16µM*
CCC(C(=O)c1ccc2ncccc2c1)c1ccccc1 (stereo not drawn),9,15µM*,1%,35,4,16µM*
COc1cc(NC(=O)Cn2nnc(-c3ccccc3N)n2)cc(OC)c1,-1,?,-1%,-59*,1,?
COc1cc(C(=O)NC(c2ccccc2)c2ccccc2)cc(OC)c1C,-8,-22%,.,3,-6,?
C=CCNC(=S)NN=C1CCCCCCC1,3,16µM*,0%,13,-7,26µM*
COc1ccc(OC)c(CNC(=O)C2CCC(=O)N(CCCN3CCCC3=O)C2)c1 (stereo not drawn),-23,?,-1%,-10,-12,-1%
COc1ccc(NC(=O)c2nnn(Cc3nc(-c4cc(OC)c(OC)c(OC)c4)oc3C)c2C)cc1,.,12%,0%,.,-3,8%
SMILES,DRD3 antagonist,TDP1 cell CPT,ClpP mod,IL-1B inflam inh,DRD3 agonist,TDP1 cell noCPT
CCN(C(=O)c1cc(S(=O)(=O)N2CCOCC2)cn1C)c1cccc(C)c1,?,6%,-1%,4,-10,11%
CC(C)CCNC(=O)C1CCN(C(=O)N2CCOc3ccc(Cl)cc32)CC1,.,26µM*,0%,.,5,?
Cc1cc(-c2n[nH]c(=S)n2/N=C/c2cc([N+](=O)[O-])ccc2Cl)n[nH]1,-5,5.2µM*,0%,42,-7,18µM*
COCCNC(=O)Cn1nc(-c2ccc(Cl)cc2)c2ccccc2c1=O,-20,0%,.,-21,2,-11%
COc1ccc(NS(=O)(=O)c2cn(C)nc2C)cc1,3,-1%,1%,12,6,-1%
CN(CCO)C(=O)c1cn(C2CCCN(Cc3ccc(C(F)(F)F)cc3)C2)nn1 (stereo not drawn),.,2%[9.04 µM],.,.,.,?
O=C(Nc1ccc(N2CCN(C(=O)c3cccs3)CC2)cc1)c1ccccc1F,3,?,.,-62*,2,18µM*
O=C(OCC(=O)N1CCN(c2ccccc2)CC1)c1cc(Cl)ccc1[N+](=O)[O-],?,-18%,0%,-3,-14,-11%
COCCC(=O)N1CCC(Oc2ccc(C(=O)NCCc3ccccn3)cc2)CC1,10,-14%,.,30,-1,2%
O=C1CC[C@@H](CN(Cc2cccnc2)C2CCN(c3ccc(NC(=O)c4cnccn4)cc3)CC2)N1,.,2%,.,.,.,-19%
CC(O)CNc1nc2sc3c(c2c(=O)n1Cc1ccco1)CCCCC3 (stereo not drawn),-6,-24%,.,-21,5,?
O=C(NCC1Cc2cccc(-c3cncnc3)c2O1)C1CC1 (stereo not drawn),.,3%[9.04 µM],.,.,.,-22%
Cc1ccc(OCCN2CCN(C(=O)CCC(=O)Nc3nnc(CC(C)C)s3)CC2)cc1,10,?,.,.,72*,10µM*
N#Cc1nc(COc2ccccc2)oc1N1CCCCC1,-13,?,-2%,-8,1,-19%
COc1ccc(-c2cc(C(F)(F)F)nc(SCC(=O)NCc3ccc(F)cc3)n2)cc1,.,?,4%,.,-12,?
O=C1C(=O)c2ccccc2C(O)=C1c1ccccc1F,-72*,-24%,1%,0,-41,?
CC1=C/C(=C(\c2cc(C)c(O)c(Br)c2)c2ccccc2S(=O)(=O)O)C=C(Br)C1=O,-52*,?,0%,-81*,-22,?
